From ChEMBL document CHEMBL3433997, “St. Jude Leishmania screening dataset” (2016)

Key:
Type in all cases: functional
[1] = target: Solute carrier family 2, facilitated glucose transporter member 1 (Homo sapiens) (UniProt P11166); experiment: ST_JUDE_LEISH: Cytotoxicity at 2uM final concentration against transgenic Leishmania Mexicana promastigotes LmGLUT1 that are glucose transport deficient and complemented with the human glucose transporter GLUT1. Activity is measured by DNA content using SYBR green in vitro
[2] = target: Hexose transporter 1 (Plasmodium falciparum) (UniProt O97467); experiment: ST_JUDE_LEISH: Cytotoxicity at 2uM final concentration against transgenic Leishmania Mexicana promastigotes LmPfHT that are glucose transport deficient and complemented with the Plasmodium falciparum hexose transporter. Activity is measured by DNA content using SYBR green in vitro
[3] = target: Glucose transporter (Leishmania mexicana) (UniProt O61059); experiment: ST_JUDE_LEISH: Cytotoxicity at 2uM final concentration against transgenic Leishmania Mexicana promastigotes LmGT2 that are glucose transport deficient and complemented with the L. Mexicana glucose transporter 2. Activity is measured by DNA content using SYBR green in vitro

Sequence of Solute carrier family 2, facilitated glucose transporter member 1 (Homo sapiens) (P11166 whole entry): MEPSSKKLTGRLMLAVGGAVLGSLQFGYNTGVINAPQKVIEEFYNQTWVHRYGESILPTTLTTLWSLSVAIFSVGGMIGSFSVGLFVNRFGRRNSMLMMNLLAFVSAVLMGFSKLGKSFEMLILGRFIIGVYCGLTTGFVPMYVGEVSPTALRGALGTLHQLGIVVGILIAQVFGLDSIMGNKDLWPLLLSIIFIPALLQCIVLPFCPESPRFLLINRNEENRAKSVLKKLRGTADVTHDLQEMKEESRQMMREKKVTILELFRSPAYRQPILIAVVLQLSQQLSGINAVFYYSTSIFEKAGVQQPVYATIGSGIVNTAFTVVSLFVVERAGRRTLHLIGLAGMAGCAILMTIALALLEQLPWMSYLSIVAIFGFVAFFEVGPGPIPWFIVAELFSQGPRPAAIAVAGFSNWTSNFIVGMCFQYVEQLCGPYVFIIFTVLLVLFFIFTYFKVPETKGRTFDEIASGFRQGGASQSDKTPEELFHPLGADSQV

Row | SMILES | inhibition [1] [%] | inhibition [2] [%] | inhibition [3] [%]
1 | Cc1ccc(CN(Cc2ccc(C(=O)N(C)C)cc2)Cc2ccc3c(c2)OCCO3)cc1C | 0.09 | 0.35 | 0.35
2 | COc1ccc(CCN(C)CCc2ccc(NC(=O)c3cccc4c(=O)c5ccccc5sc34)cc2)cc1 | 2.21 | -0.35 | 0.2
3 | Cc1cc(Nc2ccc(C)c(C)c2)n2nc(C)nc2n1 | 5.08 | 5.03 | 5.46
4 | COc1cc2nc(N3CCC(CNC(=O)/C=C/c4ccccc4F)CC3)nc(N)c2cc1OC | 8.22 | 7.84 | 4.27
5 | c1cc(OCCN2CCCC2)ccc1CNC1CCN(CC2CCCCC2)CC1 | -3.76 | -0.11 | -4.21
6 | Cc1ccc(N2C(N)=NC(N)=NC2(C)C)cc1Cl | 11.4 | 8.8 | 8.05
7 | O=C(N/C=N/c1cc([N+](=O)[O-])c(-c2ccncc2)n1-c1ccccc1)c1cccc(O)c1 | 0.21 | 0.41 | 0.38
8 | O=C(/C=C/c1ccc(Cl)c(Cl)c1)NCCCCCN1CCC(NC(=O)Nc2cc(Cl)nc(Cl)c2)CC1 | 1.28 | -0.18 | 0.44
9 | Clc1ccc(Cn2nc(Br)nc2Br)c(Cl)c1 | -0.61 | -1.03 | -4.56
10 | COc1ccc2c(NN=Cc3cccnc3)ccnc2c1 | 0.4 | 2.02 | -0.33
11 | Cc1[nH]cnc1CSCCN/C(=N\C#N)NCCCCCCCCN/C(=N/C#N)NCCSCc1nc[nH]c1C | 2.45 | 2.15 | 2.98
12 | O=c1cc(NCCCNCc2scc(I)c2I)[nH]c2ccccc12 | 4.34 | 5.49 | 4
13 | O=C1CSc2ccc(CNC3CCN(CCc4c(Cl)cnc5ccc(Cl)cc45)CC3)nc2N1 | 0.88 | -0.05 | -1.85
14 | CCCC(=O)c1cnc2c(I)cccc2c1Nc1ccccc1C | 3.51 | 4.24 | 3.57
15 | COc1cc2c(cc1NS(=O)(=O)c1ccc(OCc3ccc(Br)cc3)cc1)CCN(C1CCC1)CC2 | 0.64 | -0.8 | -0.51
16 | N=C(NCCc1ccccc1Cl)c1ccc2ccccc2c1 | -1.42 | -1.63 | -2.06
17 | O=C(Nc1ccc(Cn2ncc(N3CCCNCC3)c(Cl)c2=O)cc1)Nc1ccc(SC(F)(F)F)cc1 | 3.57 | 10.1 | -1.22
18 | CC(C)(C)c1nn(-c2ccccc2)c2[nH]c(=O)c(CNC3CCCCC3)cc12 | 1.69 | 1.5 | 2.72
19 | O=C(c1cc2cccc([N+](=O)[O-])c2[nH]1)N1CCC(CCN2CCC(c3c[nH]c4ccccc34)CC2)CC1 | 1.52 | 12.8 | 2.6
20 | CCCC(C)Nc1nc(C)cc(N[C@@H](Cc2ccccc2)C(=O)NCc2ccc(C)cc2)n1 (some centres undefined) | 9.97 | 9.09 | 4.86
21 | CC(C)(C)CN1C(=O)C(c2ccccc2)(c2ccccc2)N=C1N | 2.88 | 2.58 | 1.88
22 | COc1cc(Nc2nc(N)c3cc(OC)c(OC)cc3n2)cc(OC)c1 | 6.58 | 5.6 | 3.12
23 | O=C(NC1CCN(Cc2ccc3c(c2)OCCO3)CC1)c1ccc(-c2cccc(Cl)c2)s1 | 5.55 | 5.55 | 6.98
24 | O=C(Nc1ccc(-c2nc3ccccc3[nH]2)cc1)c1ccc(Cl)s1 | 3.19 | 2.35 | 1.71
25 | CCCc1cc(C(=O)N[C@@H](Cc2ccccc2)[C@H](O)CNC2CCOCC2)c(F)c(N2CCCCS2(=O)=O)c1 | 4.76 | 5.47 | 6.25

Row | SMILES | inhibition [1] [%] | inhibition [2] [%] | inhibition [3] [%]
26 | COc1ccc(Nc2nc(C)cc(NC3CCCC3)n2)cc1 | 29.2 | 26.2 | 17.7
27 | CCn1ncc(Cl)c1CN(C)S(=O)(=O)c1ccc2ccccc2c1 | 5.72 | 6.41 | 6.31
28 | CNCCCNCc1ccc(-c2ccc(F)c(Cl)c2)o1 | 0.54 | 1.28 | 0.56
29 | CCOc1ccc2[nH]c(C)cc(=NN=Cc3ccncc3)c2c1 | 0.75 | 0.8 | -2.05
30 | CCOc1ccc(-c2nonc2NC(=O)c2cccc(Cl)c2)cc1OCC | 2.52 | 3.66 | -0.71
31 | CCCNc1ccc2nccc(CCN3CCC(NCc4ccc5c(n4)NC(=O)CS5)CC3)c2n1 | 3.5 | 2.84 | 8.69
32 | CC=Cc1cc(Cc2c[nH]c(=N)[nH]c2=N)cc(CCC)c1OC | 10.8 | 8.99 | 4.71
33 | COc1ccccc1N=C1SC(=Cc2cn(CC(=O)N3CCCc4ccccc43)c3ccccc23)C(=O)N1C1CCCCC1 | 2.84 | 0.47 | -1.37
34 | Cc1cc(C)c(NC(=O)NC2CCN(CCCCCNC(=O)/C=C/c3ccc(Cl)c(Cl)c3)C2)c(C)c1 (centres undefined) | 2.03 | 2.36 | 2.29
35 | O=C(Cn1cc(C=C2SC(=NC3CCCC3)N(C3CCCC3)C2=O)c2ccccc21)N1CCCC1 | 4.24 | 1.46 | 0.81
36 | O=c1cc(NCCCCNCc2cccc(Br)c2)[nH]c2ccccc12 | 5.23 | 5.07 | 3.39
37 | CN(C)Cc1cccc(CNC(=O)c2sccc2OCc2ccc(Cl)cc2)c1 | -0.98 | -3.67 | 1.11
38 | CCCCc1cc(NCC)nc(Nc2ccc(F)cc2)n1 | 18.4 | 10.4 | 4.95
39 | OC(CNCc1ccccc1OCc1ccccc1)c1cccc(I)c1 (centres undefined) | 3.99 | 5.42 | 0.61
40 | O=C(C=Cc1cn(-c2ccccc2)nc1-c1ccccc1)N1CCN(c2ccncc2)CC1 | 5.75 | 5.64 | 4.62
41 | O=C(N[C@@H](CC1CCCCC1)C(=O)NCCN1CCCC1)c1ccc(O)c(-c2ccc(Cl)c(Cl)c2)c1 | 0.12 | 0.41 | 0.58
42 | Cc1noc(C)c1C(=O)N1CCc2cc3nccc(N4CCN5CCC[C@H]5C4)c3cc21 | 0.08 | 1.27 | -0.53
43 | CC(C)CNCc1ccc(-c2ccccc2CN(C(=O)NCCc2ccccc2)C2CCN(Cc3ccccc3)CC2)cc1 | 1.25 | 1.42 | -0.19
44 | CN1CCC(NCc2ccc(-c3cccc(S(=O)(=O)NCC4CCCO4)c3)cc2)CC1 (centres undefined) | 0.62 | 3.18 | 6.61
45 | CN(C)CCN(C)Cc1ccc(-c2ccc3c(Nc4ccc(F)cc4Cl)ccnc3c2)o1 | 1.3 | 0.81 | -0.21
46 | Oc1ccc(CCNCCCCCCNCCCc2ccc(Cl)cc2)cc1O | 2.83 | 4.13 | 4.05
47 | COc1cc(NC(=O)c2ccc(-c3ccccc3)cc2)ccc1OCCCN1CCC(c2ccccc2)CC1 | 0.2 | 2.26 | 2.91
48 | COc1ccc(Cl)cc1N1CCN(CCCNC(=O)c2ccc(-c3nc4cc(Cl)c(F)cc4[nH]3)c(F)c2)CC1 | 6.94 | 2.24 | 4.99
49 | CCOC(=O)C(C(C)=O)C(c1ccccc1)C(C(C)=O)C(=O)OCC (centres undefined) | 3.08 | 4.69 | 0.94
50 | CCN(CC)c1nc(Nc2cc(C)ccc2C)nc(Nc2ccccc2O)n1 | 4.16 | 5.53 | 4

Row | SMILES | inhibition [1] [%] | inhibition [2] [%] | inhibition [3] [%]
51 | O=C(Nc1ccc(OC2CCN(Cc3ccsc3)C2)c(Cl)c1)c1ccco1 (centres undefined) | 0.28 | 1.35 | 0.21
52 | Cc1ccc([S+]([O-])Cc2ccc(Cl)cc2)cc1 (centres undefined) | -0.22 | -0.65 | 1.2
53 | N#Cc1ccc(CN2CCCN(c3ccc(NC(=O)c4ccc(F)cc4)cc3)CC2)cc1 | 2.88 | 3.32 | 0.81
54 | CCN(CC)/C(=N/C(=N)NCc1ccc(Cl)cc1Cl)NCCCCCCN/C(=N\C(=N)NCc1ccc(Cl)cc1Cl)N(CC)CC | 1.61 | 1.69 | 1.51
55 | OCC1CCN(Cc2ccc(-c3ccc(-c4nc5cc(C(F)(F)F)ccc5[nH]4)cc3)cc2)CC1 | 5.9 | 8.94 | 3.07
56 | CC(C)(C)OC(=O)NCc1ccc(Nc2nnc(-c3cccc(OCC(=O)NCc4cc(C(F)(F)F)cc(C(F)(F)F)c4)c3)o2)cc1 | 0.8 | 1.63 | 1.12
57 | CC(C)c1ccc(CN2CCCCC(NC(=O)c3cc(-c4ccccc4F)cs3)C2)cc1 (centres undefined) | 8.71 | 8.1 | 11.2
58 | CC(=O)N1N=C(c2ccc(Cl)cc2)Sc2c1nc(-c1ccccc1)n2C(C)=O | 2.66 | 1.84 | 2.48
59 | Cc1cccc2nc(-c3ccc(-c4cccc(NC(=O)CCc5c[nH]cn5)c4)s3)[nH]c12 | 3.85 | 2.05 | 1.67
60 | O=C(Nc1cccc(F)c1)N(Cc1ccc(-c2cccc(CN3CCNCC3)c2)cc1)C1CCN(Cc2ccccc2)CC1 | 7.44 | 6.99 | 6.85
61 | Cc1cccc2nc(-c3ccc(-c4cccc(NC(=O)Nc5ccc(Cl)c(Cl)c5)c4)s3)[nH]c12 | 0.85 | -0.11 | 0.38
62 | COc1ccc(CCN(C)CCCN2CCC(NC(=O)c3cccc4c(=O)c5ccccc5sc34)CC2)cc1OC | 2.6 | 1.86 | 5.63
63 | CCC[C@@H]([C@@H](CC1CCCCC1)C(=O)N[C@H](C(=O)Nc1nccc(N)n1)C(C)(C)C)N(O)C=O | 3.28 | 4.83 | 4.24
64 | O=C(Nc1ccc(Cn2ncc(N3CCCNCC3)c(Cl)c2=O)cc1)Nc1cc(F)cc(C(F)(F)F)c1 | 2.7 | 3.7 | 0.99
65 | CCCc1cc(OC)c(CC2c3cc(O)c(Cl)cc3CCN2C)cc1OC (centres undefined) | 9.73 | 7.17 | 14.9
66 | CCN(CC)CCN(Cc1ccc(-c2ccc(C(F)(F)F)cc2)cc1)C(=O)Cn1c(CCC2CCCCC2)nc(=O)c2ccccc21 | 0.48 | 1.35 | 0.43
67 | CN(C)Cc1ccc(-c2ccc(NC(=O)c3ccc4c(=O)n(Cc5ccoc5)cnc4c3)cc2)cc1 | 1.36 | 1.35 | -0.37
68 | CCCCN1CCN(CC(O)CNC(=O)Nc2ccc(Cl)cc2)CC1 (centres undefined) | 2.88 | 3.59 | 1.81
69 | O=C(Nc1ccc(S(=O)(=O)N2CCCCC2)cc1)c1cc(-c2cc(Cl)ccc2O)n[nH]1 | 6.03 | 6.9 | 4.71
70 | CSc1ccc2ccccc2c1CCNCCCCNCCc1c(SC)ccc2ccccc12 | 68.9 | 96.1 | 81.6
71 | Cc1cc(O)c(CNC2CCCCC2)cc1C | 1.17 | 1.33 | 2.92
72 | COc1ccc(C2N=C(N)N=C(N)N2c2ccc(Cl)cc2)cc1OC (centres undefined) | 2.61 | 2.52 | 2.93
73 | CNCc1ccc2nc(-c3coc(Cc4cc(Cl)ccc4OCC(C)C)n3)[nH]c2c1 | 6.56 | 4.9 | 3.77
